Granule exo inh: LAMP-1 surface exposure blockers, TALL-104 cells – cell-based, flow cytometry, MLPCN library, primary screen; AID 651702, 2012; inhibition, % at 10 µM; TALL-104 LAMP-1 surface exposure; cells stimulated with thapsigargin and PMA; hit rate 0.66% among 360,000;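 active = inhibition above about 55%, limit read from the data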
rCAG RNA binder: binders of r(CAG) RNA repeats, primary screen, biochemical, fluorescence; hit rate 1.3% among 370,000; inhibition, % at 3 µM; r(CAG) RNA repeat, TO-PRO-1 dye displacement fluorescence;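 active = inhibition above the plate cutoff, the mean of all test compounds on that plate plus 3 SD, cut at about 35% in these data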;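 also: 0% = DMSO alone and 100% = 100 µM mitoxantrone as full dye displacement; higher means more dye released from RNA so lower well fluorescence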
PG9 binder: binders of HIV-1 gp120 antibody PG9, primary screen, biochemical, TR-FRET | HIV-1 gp120 / PG9 antibody interaction | TR-FRET gp120-PG9 antibody binding | inhibition, % at 6.7 µM | hit rate 0.43% among 360,000 | AID 624416, 2012; in the data active = inhibition above about 8.5%
ABCB6 inh MLPCN: ABCB6 transporter inhibitors, primary screen, K562-ABCB6 cells, flow cytometry, MLPCN library; fluorescence ratio to DMSO, % at 10 µM; AID 602162, 2011; K562-ABCB6 porphyrin accumulation, 1 h; hits give low values; hit rate 0.19% among 360,000; ATP-binding cassette sub-family B member 6 (Homo sapiens), Q9NP58;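 active = fluorescence ratio to DMSO below 75%, the collection mean minus 3 SD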;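 also: signal is porphyrin accumulated inside mitochondria; 100% equals median channel fluorescence of DMSO control wells; lower ratio means ABCB6 inhibition with less porphyrin fluorescence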
Target sequence (Q9NP58 whole entry, looked up): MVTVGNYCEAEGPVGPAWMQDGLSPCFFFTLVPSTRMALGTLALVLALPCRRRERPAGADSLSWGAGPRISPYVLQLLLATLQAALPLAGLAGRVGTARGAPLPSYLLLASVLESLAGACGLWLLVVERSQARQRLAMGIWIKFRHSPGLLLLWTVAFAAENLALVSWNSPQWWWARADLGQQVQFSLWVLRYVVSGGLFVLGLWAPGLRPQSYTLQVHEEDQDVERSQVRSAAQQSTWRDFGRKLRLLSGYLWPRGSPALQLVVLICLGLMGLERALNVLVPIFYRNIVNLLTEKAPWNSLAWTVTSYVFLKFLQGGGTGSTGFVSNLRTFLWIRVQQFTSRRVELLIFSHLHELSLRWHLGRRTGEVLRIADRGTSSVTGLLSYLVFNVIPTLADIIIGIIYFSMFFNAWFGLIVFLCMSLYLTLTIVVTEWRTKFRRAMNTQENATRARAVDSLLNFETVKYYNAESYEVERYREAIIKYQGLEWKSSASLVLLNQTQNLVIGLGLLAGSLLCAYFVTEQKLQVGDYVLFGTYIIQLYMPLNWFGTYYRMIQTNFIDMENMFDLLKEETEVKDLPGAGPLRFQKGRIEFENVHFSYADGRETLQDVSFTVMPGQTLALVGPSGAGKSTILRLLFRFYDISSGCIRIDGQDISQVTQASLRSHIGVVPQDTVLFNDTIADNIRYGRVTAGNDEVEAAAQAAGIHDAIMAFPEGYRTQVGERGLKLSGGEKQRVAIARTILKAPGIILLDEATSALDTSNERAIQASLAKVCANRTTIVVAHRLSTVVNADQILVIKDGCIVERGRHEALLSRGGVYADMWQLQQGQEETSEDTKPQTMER
rCAG binder conf: small molecules binding CAG repeat RNA – biochemical, fluorescence, confirmation; hit rate 70% among 4,300; AID 652065, 2013; r(CAG) RNA repeat, TO-PRO-1 dye displacement fluorescence; shares compounds with rCAG RNA binder; inhibition, % at 3 µM;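 active = inhibition above a per-plate cutoff, the mean inhibition of sample wells plus 3 SD, cut at about 35% in these data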;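 also: loss of TO-PRO-1 fluorescence as compound displaces dye from 1x1 AA loop RNA; 0% = DMSO only wells and 100% = 100 µM mitoxantrone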
DNA CAG counter: displacement of TO-PRO-1 from CAG DNA duplex, counter-screen for rCAG RNA repeat binder project, biochemical, fluorescence, TO-PRO-1 dye, d(CAG) DNA oligo; shares compounds with rCAG RNA binder; d(CAG) DNA oligo TO-PRO-1 dye displacement; inhibition, % at 3 µM; hit rate 94% among 4,300;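 active = inhibition above its plate's cutoff, the mean test-well inhibition plus 3 SD, cut at about 4.8% in these data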;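 also: 0% = DNA dye mix with DMSO and 100% = 100 µM mitoxantrone; hits displace the dye from DNA and so lower well fluorescence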
DNA CAG DR: inhibitors of DNA CAG/GTC TO-PRO-1 complex, dose response, counter-screen for rCAG RNA repeat binder project, biochemical, fluorescence, TO-PRO-1 dye | shares compounds with rCAG RNA binder | DNA CAG/GTC duplex TO-PRO-1 dye displacement fluorescence | IC50, µM | hit rate 20% among 250 | AID 686960, 2013; in the data active = IC50 below about 10 µM
* hit, by the source's call. In the library only some 2.5% were active in any assay of this set; here they are far more common.

For Cc1ccc(C2(C)NC(=O)N(CC(=O)NCCN3C(=O)S/C(=C\c4cccnc4)C3=O)C2=O)cc1 (stereo unspecified) the results were Granule exo inh 10, rCAG RNA binder 1, PG9 binder 2 and ABCB6 inh MLPCN 103.
Screening Cc1ccc(S(=O)(=O)Nc2nc(C)c(C(=O)NN)s2)cc1 returned Granule exo inh 7, rCAG RNA binder 58*, PG9 binder 4, ABCB6 inh MLPCN 101, rCAG binder conf 11 and DNA CAG counter 3.
`CC(C)CN(C(=O)CCC(=O)OCc1ccc(Cl)cc1Cl)c1c(N)n(CC(C)C)c(=O)[nH]c1=O` gave Granule exo inh 2, rCAG RNA binder -6, PG9 binder 0 and ABCB6 inh MLPCN 96.
For CC1(C(=O)NS(=O)(=O)Cc2ccccc2)CCN1C(=O)Cc1ccc(-c2ccccc2)cc1 (stereo unspecified) the results were Granule exo inh 3, rCAG RNA binder 58*, PG9 binder 0, ABCB6 inh MLPCN 109, rCAG binder conf 50* and DNA CAG counter 14*.
For O=C(OCc1nnc(-c2ccccc2)o1)c1cc(Cl)ccc1[N+](=O)[O-] the results were Granule exo inh -2, rCAG RNA binder -5, PG9 binder 1 and ABCB6 inh MLPCN 90.
Screening COc1cccc([C@@H]2CC=C(C(=O)O)[C@H](c3ccc(Cl)cc3)N2S(=O)(=O)c2ccc(C)cc2)c1 returned Granule exo inh -5, rCAG RNA binder 64*, PG9 binder 1, ABCB6 inh MLPCN 99, rCAG binder conf 62* and DNA CAG counter 23*.
Screening CN(C)N=C1c2cc(S(=O)(=O)N3CCOCC3)ccc2-c2ccc(S(=O)(=O)N3CCOCC3)cc21 returned Granule exo inh -2, rCAG RNA binder 3, PG9 binder 0 and ABCB6 inh MLPCN 105.
O=C(Nc1ccc2ccccc2c1)c1ccc(NS(=O)(=O)c2ccc(Br)s2)cc1 was read as Granule exo inh 7, rCAG RNA binder 71*, PG9 binder -1, ABCB6 inh MLPCN 102, rCAG binder conf 88* and DNA CAG counter 57*.
`Cc1cc(NC(=O)CSc2c3c(nc4ccccc24)CCC3)no1` gave Granule exo inh -1, rCAG RNA binder 4, PG9 binder -2 and ABCB6 inh MLPCN 100.
Cc1ccccc1C(=O)Nc1cccc(C(=O)Nc2ccccc2C(=O)O)c1 was read as Granule exo inh -3, rCAG RNA binder 36*, PG9 binder -1, ABCB6 inh MLPCN 100, rCAG binder conf 23 and DNA CAG counter 3.
For COc1ccccc1/C=C1\SC(=S)N(C(C(=O)O)c2ccccc2)C1=O (stereo unspecified) the results were Granule exo inh 2, rCAG RNA binder 67*, PG9 binder 0, ABCB6 inh MLPCN 94, rCAG binder conf 67* and DNA CAG counter 27*.
Cc1cnc(C(=O)Nc2cc(F)ccc2C)cn1 was read as Granule exo inh -3, rCAG RNA binder 1, PG9 binder 0 and ABCB6 inh MLPCN 98.
Screening CC(=O)c1ccc(NC(=O)Nc2sc(NS(=O)(=O)c3ccccc3)nc2C)cc1 returned Granule exo inh 2, rCAG RNA binder 38*, PG9 binder -9, ABCB6 inh MLPCN 102, rCAG binder conf 22 and DNA CAG counter 8.2*.
`Cc1ccc(-n2c(SCC(=O)O)nc3sc4c(c3c2=O)CCCC4)cc1` gave Granule exo inh 2, rCAG RNA binder 25, PG9 binder 1 and ABCB6 inh MLPCN 97.
`COc1ccc(OC)c(C2Nc3c(Cl)ccc(C(=O)O)c3C3C=CCC32)c1` (stereo unspecified) gave Granule exo inh -2, rCAG RNA binder 50*, PG9 binder -1, ABCB6 inh MLPCN 103, rCAG binder conf 26 and DNA CAG counter 7.1*.
`O=C(O)c1cccc(NC(=O)c2ccc(COc3ccc(Cl)cc3)cc2)c1` gave Granule exo inh -1, rCAG RNA binder 47*, PG9 binder -1, ABCB6 inh MLPCN 104, rCAG binder conf 54* and DNA CAG counter 16*.
Screening C#CCOC(=O)CCCC(=O)NCCCCCCCC returned Granule exo inh 6, rCAG RNA binder -10, PG9 binder 2 and ABCB6 inh MLPCN 98.
CCCOc1ccc(N2C(=O)CC(SC(=NCC)NCC)C2=O)cc1 (stereo unspecified) was read as Granule exo inh -2, rCAG RNA binder 0, PG9 binder -2 and ABCB6 inh MLPCN 98.
For COc1ccc(OCCOc2ccc(/C=C3\C(=N)N4N=C(C)SC4=NC3=O)cc2)cc1 the results were Granule exo inh 5, rCAG RNA binder 4, PG9 binder -2 and ABCB6 inh MLPCN 99.
`O=C(NCCc1ccc(Cl)cc1)c1ccc2c(=O)[nH]c3c(C(=O)NCC4CCCO4)sc(=S)n3c2c1` (stereo unspecified) gave rCAG RNA binder 44*, PG9 binder -1, rCAG binder conf 85* and DNA CAG counter 70*.
`O=C(Nc1ccc(S(=O)(=O)Nc2nccs2)cc1)c1nn(-c2ccccc2)ccc1=O` gave Granule exo inh 11, rCAG RNA binder 43*, PG9 binder -1, ABCB6 inh MLPCN 98, rCAG binder conf 55* and DNA CAG counter 26*.
`CC(=O)Nc1ccc(OS(=O)(=O)c2cc(Cl)ccc2C)cc1` gave Granule exo inh 2, rCAG RNA binder 1, PG9 binder 1 and ABCB6 inh MLPCN 91.
`CC[C@@]1(O)C(=O)OCc2c1cc1n(c2=O)Cc2cc3c(N)cccc3nc2-1` gave Granule exo inh -1, rCAG RNA binder 14, PG9 binder -13 and ABCB6 inh MLPCN 100.
`Cc1ccc(-n2nc(C)c3c2NC2=C(C(=O)CC(C)(C)C2)C3c2ccccc2OCC(=O)O)cc1` (stereo unspecified) gave Granule exo inh 2, rCAG RNA binder 37*, PG9 binder 0, ABCB6 inh MLPCN 88, rCAG binder conf 41* and DNA CAG counter 9.4*.
Cc1ccc(-n2c(SCC(=O)O)nc3c(sc(=S)n3-c3ccc(C)c(C)c3)c2=O)cc1 was read as Granule exo inh 0, rCAG RNA binder 51*, PG9 binder -1, ABCB6 inh MLPCN 101, rCAG binder conf 42* and DNA CAG counter 14*.
For Cc1cc(=O)oc2c3c(cc(OCC(=O)NC(Cc4ccc(Cl)cc4)C(=O)O)c12)OC(C)(C)CC3 (stereo unspecified) the results were Granule exo inh 5, rCAG RNA binder 46*, PG9 binder 1, ABCB6 inh MLPCN 105, rCAG binder conf 53* and DNA CAG counter 17*.
